Measurements: PubChem BioAssay AID1159580 (chemical genetic matrix, 2015)
Several values for one entry are separate records, joined by “and”; a condition that tells them apart may be missing. Identical values can stand only once. Among all 5,500 compounds or so, about 2,000 (36%) were called active. Another 18% or so got no clear call; they are omitted. Cut-off read from the data, not from the text of the source: active = normalized growth mostly below about 0.91 (no sharp cut-off); inconclusive = no clear call, values can overlap the other calls; inactive = mostly above about 0.92. This is one part of the list.

Test: chemical genetic growth profiling, strain panel (AID 1159580);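 note: tested at 20 µM; growth read once vehicle control cultures reached saturation at 30 °C; 1 = growth at the plate median or of vehicle wells; lower values mean less growth of the strain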
Settings: S. cerevisiae deletion strains, growth OD

Measured: normalized growth

C[C@@H]1CC[C@H]2C(C)(C)C3CC12CC[C@@]3(C)O (stereo partly specified)
inactive: locus YAL021C, strain ccr4, hits give low values 0.942 | locus YAL026C, strain drs2, hits give low values 0.918 | locus YBR021W, strain FUR4, hits give low values 0.935 | locus YBR171W, strain sec66, hits give low values 0.962 | locus YBR229C, strain ROT2, hits give low values 1.02 | locus YCL029C, strain bik1, hits give low values 1.01 | locus YCL061C, strain MRC1, hits give low values 0.952 | locus YCL069W, strain vba3, hits give low values 0.977 | locus YCR088W, strain abp1, hits give low values 0.976 | locus YDL035C, strain GPR1, hits give low values 0.979 | locus YDL040C, strain nat1, hits give low values 0.952 | locus YDL074C, strain BRE1, hits give low values 0.913 | locus YDL101C, strain DUN1, hits give low values 0.988 | locus YDL185W, strain tfp1, hits give low values 0.99 | locus YDR001C, strain nth1, hits give low values 1.01 | locus YDR101C, strain arx1, hits give low values 0.939 | locus YDR150W, strain NUM1, hits give low values 1.02 | locus YDR162C, strain NBP2, hits give low values 1 | locus YDR318W, strain mcm21, hits give low values 0.95 | locus YDR334W, strain swr1, hits give low values 1 | locus YDR335W, strain msn5, hits give low values 0.928 | locus YDR388W, hits give low values 0.969 | locus YDR502C, strain sam2, hits give low values 0.924 | locus YEL037C, strain rad23, hits give low values 0.973 | locus YER110C, hits give low values 0.984 | locus YER167W, strain BCK2, hits give low values 0.948 | locus YGL078C, strain dbp3, hits give low values 0.955 | locus YGL167C, strain pmr1, hits give low values 1.01 | locus YGL227W, strain vid30, hits give low values 0.969 | locus YGL248W, strain PDE1, hits give low values 0.968 | locus YGR135W, strain pre9, hits give low values 0.922 | locus YGR252W, strain gcn5, hits give low values 0.97 | locus YHR013C, strain ard1, hits give low values 0.961 | locus YHR030C, strain SLT2, hits give low values 0.93 and 0.993 | locus YHR079C, strain IRE1 (second series), hits give low values 1.02 | locus YHR079C, strain IRE1, hits give low values 0.99 | locus YHR094C, strain hxt1, hits give low values 0.992 | locus YHR129C, strain ARP1, hits give low values 0.968 | locus YHR200W, strain rpn10, hits give low values 0.941 | locus YIL066C, strain RNR3, hits give low values 0.937 | locus YIL073C, strain SPO22, hits give low values 0.974 | locus YIL125W, strain kgd1, hits give low values 0.959 | locus YIR030C, strain dcg1, hits give low values 0.987 | locus YJL092W, strain hpr5, hits give low values 0.968 | locus YJL095W, strain BCK1, hits give low values 0.927 and 1.01 | locus YJL115W, strain asf1, hits give low values 0.996 | locus YJL134W, strain LCB3, hits give low values 1.01 | locus YJL154C, strain vps35, hits give low values 0.983 | locus YJL168C, strain set2, hits give low values 0.986 | locus YJL187C, strain SWE1 (second series), hits give low values 0.986 | locus YJR043C, strain POL32, hits give low values 0.97
active: locus YAL030W, strain snc1, hits give low values 0.884 | locus YBL061C, strain skt5, hits give low values 0.754 | locus YBR009C, strain hhf1, hits give low values 0.658 | locus YBR023C, strain chs3, hits give low values 0.7 | locus YBR231C, strain swc5, hits give low values 0.862 | locus YBR279W, strain paf1, hits give low values 0.907 | locus YCL011C, strain gbp2, hits give low values 0.811 | locus YCL016C, strain dcc1, hits give low values 0.859 | locus YDL005C, strain med2, hits give low values 0.848 | locus YDL192W, strain arf1, hits give low values 0.872 | locus YDR137W, strain rgp1, hits give low values 0.67 | locus YDR159W, strain sac3, hits give low values 0.603 | locus YDR195W, strain ref2 0.318 | locus YDR297W, strain sur2, hits give low values 0.906 | locus YDR392W, strain spt3, hits give low values 0.301 | locus YEL003W, strain gim4, hits give low values 0.848 | locus YEL061C, strain CIN8 (second series), hits give low values 0.875 | locus YEL061C, strain CIN8, hits give low values 0.917 | locus YER015W, strain faa2, hits give low values 0.86 | locus YER016W, strain bim1, hits give low values 0.904 | locus YER111C, strain swi4, hits give low values 0.77 | locus YER155C, strain BEM2 (second series), hits give low values 0.74 | locus YER155C, strain BEM2, hits give low values 0.876 | locus YFR010W, strain ubp6, hits give low values 0.863 | locus YGL086W, strain mad1, hits give low values 0.911 | locus YGL173C, strain kem1, hits give low values 0.795 | locus YGL240W, strain doc1, hits give low values 0.805 | locus YGL253W, strain hxk2, hits give low values 0.897 | locus YHR027C, strain rpn1, hits give low values 0.888 | locus YHR142W, strain chs7, hits give low values 0.605 | locus YJL095W, strain BCK1 (second series), hits give low values 0.699 | locus YJL129C, strain trk1, hits give low values 0.859 | locus YJL164C, strain tpk1, hits give low values 0.753 | locus YJL166W, strain qcr8, hits give low values 0.669 | locus YJL187C, strain SWE1, hits give low values 0.833
